Experimental data published in PubChem BioAssay (Tox21).
Records with an inconclusive call do not appear. Activity calls are given as the source filed them. Unless noted, the call rests on the fitted dose curve; in most records, active means well fitted curve in the direction sought with a large enough effect in the repeat runs; inconclusive means weak or mixed curves; inactive means no such curve, though single readings can be large; an effect the other way counts as inactive or inconclusive.

Key:
[1] = qHTS RealTime-Glo MT Cell Viability Assay in HepG2 cells - 32 hour (AID 1224877); further: nearly all actives have a fitted effect of over 55% in size
Outline: (§1)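 HepG2 cells were seeded at 600 cells/well together with NanoLuc luciferase and a cell-permeant prosubstrate, preincubated 5 h at 37 C/5% CO2, then pin-dosed with compounds in DMSO. Nonlytic luminescence from viable cells was read at each time point.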

[2] = A CellTox Green Cytotoxicity Assay to monitor cytotoxicity in HepG2 cells - 24 hour (AID 1224878); further: nearly all actives have a fitted effect of over 45% in size
Outline: (§2)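 HepG2, 600 cells/well premixed w/ CellTox Green; 5 h settle, 37 C/5% CO2; pintool cpd add (DMSO); 37 C, 40 h; fluorescence read at 0, 8, 16, 24, 32, 40 h.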

[3] = A CellTox Green Cytotoxicity Assay to monitor cytotoxicity in HepG2 cells - 40 hour (AID 1224879); further: nearly all actives have a fitted effect of over 40% in size
Outline: as §2

[4] = qHTS RealTime-Glo MT Cell Viability Assay in HEK293 cells - 0 hour (AID 1224880); further: top concentration of the series differs between compounds; nearly all actives have a fitted effect of over 45% in size
Outline: (§3)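 Luminescence readout at each listed time point; HEK293, 600 cells/well, RealTime-Glo MT reagent added with cells; compounds pinned (23 nL in DMSO) after 5 h at 37 C; continuous culture at 37 C.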

[5] = A CellTox Green Cytotoxicity Assay to monitor cytotoxicity in HEK293 cells - 32 hour (AID 1224881); further: nearly all actives have a fitted effect of over 40% in size
Outline: (§4)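 Read-out: fluorescence of a cell-impermeant cyanine dye staining DNA of dead cells, proportional to cytotoxicity. HEK293, 600 cells/well with reagent, compound (23 nL DMSO) added after 5 h; reads at 0, 8, 16, 24, 32, 40 h.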

[6] = A CellTox Green Cytotoxicity Assay to monitor cytotoxicity in HepG2 cells - 0 hour (AID 1224882); further: nearly all actives have a fitted effect of over 35% in size
Outline: as §2

[7] = A CellTox Green Cytotoxicity Assay to monitor cytotoxicity in HepG2 cells - 32 hour (AID 1224883); further: nearly all actives have a fitted effect of over 50% in size
Outline: as §2

[8] = A CellTox Green Cytotoxicity Assay to monitor cytotoxicity in HEK293 cells - 8 hour (AID 1224884); further: nearly all actives have a fitted effect of over 35% in size
Outline: as §4

[9] = qHTS RealTime-Glo MT Cell Viability Assay in HepG2 cells - 16 hour (AID 1224885); further: nearly all actives have a fitted effect of over 50% in size
Outline: as §1

[10] = qHTS RealTime-Glo MT Cell Viability Assay in HEK293 cells - 24 hour (AID 1224886); further: top concentration of the series differs between compounds; nearly all actives have a fitted effect of over 50% in size
Outline: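 HEK293 cells were seeded at 600 cells/well together with NanoLuc luciferase and cell-permeant prosubstrate, preincubated 5 h at 37 C/5% CO2, then given compound in DMSO by pintool. Luminescence from viable-cell prosubstrate reduction was read repeatedly over 40 h.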

[11] = qHTS RealTime-Glo MT Cell Viability Assay in HEK293 cells - 8 hour (AID 1224887); further: top concentration of the series differs between compounds; nearly all actives have a fitted effect of over 50% in size
Outline: as §3

[12] = A CellTox Green Cytotoxicity Assay to monitor cytotoxicity in HEK293 cells - 16 hour (AID 1224888); further: nearly all actives have a fitted effect of over 35% in size
Outline: as §4

[13] = qHTS RealTime-Glo MT Cell Viability Assay in HepG2 cells - 0 hour (AID 1224889); further: nearly all actives have a fitted effect of over 50% in size
Outline: as §1

[14] = A CellTox Green Cytotoxicity Assay to monitor cytotoxicity in HepG2 cells - 8 hour (AID 1224890); further: nearly all actives have a fitted effect of over 45% in size
Outline: as §2

[15] = qHTS assay to identify small molecule antagonists of the estrogen receptor alpha (ER-alpha) signaling pathway using the BG1 cell line in the presence of 0.1 nM 17-beta-estradiol - cell viability counter screen (AID 1259241); further: nearly all actives have a fitted effect of over 40% in size
Outline: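 Cells were plated and left 24 hr, compounds in DMSO were pinned in, 17beta-estradiol was added to 0.1 nM final, and after 22 hr CellTiter-Fluor reagent was added for 30 min before fluorescence was read.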

[16] = qHTS assay to identify small molecule antagonists of the androgen receptor (AR) signaling pathway using the MDA cell line in the presence of 0.5 nM R1881 - cell viability counter screen (AID 1259242); further: nearly all actives have a fitted effect of over 45% in size
Outline: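 Live-cell protease fluorescence, CellTiter-Fluor, 30 min at 37C. Cells: MDA-kb2, 3,000/well, preincubated 5 hr. Compounds plus 0.5 nM R1881 final, 16 hr, 37C, 0% CO2.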

[17] = target: Estrogen receptor (Homo sapiens) (UniProt P03372); assay: qHTS assay to identify small molecule antagonists of the estrogen receptor alpha (ER-alpha) signaling pathway using the BG1 cell line in the presence of 0.1 nM 17-beta-estradiol (AID 1259244); further: nearly all actives have a fitted effect of over 50% in size
Outline: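 Luminescence after ONE-Glo (30 min, room temperature) measured ERE-luciferase activity in VM7Luc4E2 cells treated 22 h with compound and 0.1 nM final 17beta-estradiol as stimulator.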

[18] = qHTS assay to identify small molecule phospholipidosis (PLD) inducers (AID 1259344; active means well fitted curve in the direction sought with a large enough effect; an effect the other way counts as inactive or inconclusive)
Outline: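 Cells (HepG2, 900 per well) attach for 4 h, receive LipidTOX Red and compound together, incubate 24 h at 37 C, are fixed 30 min with paraformaldehyde/Hoechst, then imaged at one site per well.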

[19] = qHTS assay to identify small molecule HDAC inhibitors (AID 1259364)
Outline: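 HCT-116 (wild type), 1,500 cells/well, overnight; compound 2 hr 37C 5% CO2; HDAC-Glo I/II reagent 30 min RT; luminescence readout.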

[20] = target: Androgen receptor (Homo sapiens) (UniProt P10275); assay: qHTS assay to identify small molecule antagonists of the androgen receptor (AR) signaling pathway using the MDA cell line in the presence of 0.5 nM R1881 (AID 1259243); further: nearly all actives have a fitted effect of over 50% in size
Outline: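 MDA-kb2, MMTV-luc (AR/GR elements); 3,000 cells/well; cpd + 0.5 nM R1881 final; 16 hr 37C, 0% CO2; ONE-Glo 30 min RT; luminescence.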

Measured: Potency

Sequence of Androgen receptor (Homo sapiens) (P10275 whole entry, looked up): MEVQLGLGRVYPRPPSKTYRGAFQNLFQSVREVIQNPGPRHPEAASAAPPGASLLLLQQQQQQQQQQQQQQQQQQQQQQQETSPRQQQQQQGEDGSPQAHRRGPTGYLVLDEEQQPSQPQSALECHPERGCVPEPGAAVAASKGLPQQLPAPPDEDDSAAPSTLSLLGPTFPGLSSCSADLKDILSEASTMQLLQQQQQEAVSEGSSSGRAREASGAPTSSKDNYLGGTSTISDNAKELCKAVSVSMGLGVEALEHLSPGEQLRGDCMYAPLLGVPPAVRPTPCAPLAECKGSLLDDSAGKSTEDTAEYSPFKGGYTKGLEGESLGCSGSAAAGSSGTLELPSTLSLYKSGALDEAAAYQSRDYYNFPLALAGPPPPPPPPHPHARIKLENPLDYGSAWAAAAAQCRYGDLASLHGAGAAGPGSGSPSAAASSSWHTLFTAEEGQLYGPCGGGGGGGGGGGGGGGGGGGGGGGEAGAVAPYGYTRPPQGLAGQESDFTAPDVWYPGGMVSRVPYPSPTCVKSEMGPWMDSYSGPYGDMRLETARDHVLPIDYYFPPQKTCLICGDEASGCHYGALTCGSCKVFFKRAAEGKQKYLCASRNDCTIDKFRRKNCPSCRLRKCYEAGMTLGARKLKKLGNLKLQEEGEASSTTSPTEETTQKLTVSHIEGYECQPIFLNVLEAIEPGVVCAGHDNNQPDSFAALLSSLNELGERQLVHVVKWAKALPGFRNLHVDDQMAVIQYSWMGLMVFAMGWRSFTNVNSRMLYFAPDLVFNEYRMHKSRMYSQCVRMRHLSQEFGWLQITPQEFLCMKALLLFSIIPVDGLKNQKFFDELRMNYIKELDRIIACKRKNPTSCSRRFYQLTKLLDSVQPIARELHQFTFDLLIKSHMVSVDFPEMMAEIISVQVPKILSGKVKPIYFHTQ
Sequence of Estrogen receptor (Homo sapiens) (P03372 whole entry, looked up): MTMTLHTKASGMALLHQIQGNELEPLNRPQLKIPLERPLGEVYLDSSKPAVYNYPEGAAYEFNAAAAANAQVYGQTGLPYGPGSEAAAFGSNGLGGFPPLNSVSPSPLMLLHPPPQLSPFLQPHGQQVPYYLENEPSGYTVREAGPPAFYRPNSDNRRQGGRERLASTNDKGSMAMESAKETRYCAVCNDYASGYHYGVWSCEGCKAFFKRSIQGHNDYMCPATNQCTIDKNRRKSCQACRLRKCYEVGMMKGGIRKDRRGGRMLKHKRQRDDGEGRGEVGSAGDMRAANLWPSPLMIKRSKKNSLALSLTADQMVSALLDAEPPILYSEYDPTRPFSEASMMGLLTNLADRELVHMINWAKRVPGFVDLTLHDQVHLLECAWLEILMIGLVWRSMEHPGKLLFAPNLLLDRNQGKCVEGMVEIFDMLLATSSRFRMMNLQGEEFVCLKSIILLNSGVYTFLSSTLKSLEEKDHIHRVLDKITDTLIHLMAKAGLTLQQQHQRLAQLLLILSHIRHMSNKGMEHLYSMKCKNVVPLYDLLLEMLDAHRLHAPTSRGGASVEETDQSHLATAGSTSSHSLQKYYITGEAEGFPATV

O=C(CN1CCNCC1)NC1CCCCC1
not listed: [20]
inactive: all other assays above

O=C(NCN1CCOCC1)c1cnccn1
inactive: all assays above

CC(=O)C(C)O (configuration not stated)
not listed: [17] | [18] | [19] | [20]
inactive: all other assays above

COc1cc(OC)nc(O[C@H](C(=O)O)C(OC)(c2ccccc2)c2ccccc2)n1
not listed: [18]
inactive: all other assays above

CCNC(=O)NCc1cccc(Cl)c1
not listed: [20]
inactive: all other assays above

C/C(=C1\CCOC(=O)S1)N(C=O)Cc1cnc(C)nc1N
not listed: [18] | [20]
inactive: all other assays above

CC(C)Cn1cnc2c1c(=O)n(C)c(=O)n2C
not listed: [20]
inactive: all other assays above

CN(C)CCN(C)CCO
not listed: [18] | [20]
inactive: all other assays above

COC(=O)/C=C\C(=O)O
not listed: [18] | [20]
inactive: all other assays above

CCN(CC)CCN
not listed: [18] | [20]
inactive: all other assays above

CN(C)C(C)(C)CO
not listed: [18] | [20]
inactive: all other assays above

Cc1ccc(C(=O)O)cc1[N+](=O)[O-]
not listed: [18]
inactive: all other assays above

C=CC/C=C/C
not listed: [18] | [19] | [20]
inactive: all other assays above

CC(=O)OC1CCCCC1C(C)(C)C (configuration not stated)
not listed: [18]
inactive: all other assays above
